# Laboratory results as given in the emibetuzumab library of Makowski et al. (2022).
# The other results are listed elsewhere or left out. The hit rate among all sequences tested is not known here.
# B1: VH:VL chains; a variant is named by its letters at X, in order (parent)
# chain 1: QVQLVQSGAEVKKPGASVKVSCKASGYTFTDYXMHWVRQAPGQGLEWMGXVNPNXXXTTYNQKFEGRVTMTTDTSTSTAYMELRSLRSDDTAVYYCARXNXLDXWGQGTTVTVSS
# chain 2: DIQMTQSPSSLSASVGDRVTITCSVSSSVSSIYLHWYQQKPGKAPKLLIYSTSNLASGVPSRFSGSGSGTDFTLTISSLQPEDFATYYCQVYSGYPLTFGGGTKVEIK
# Variants of: B1
# Test: yeast display scFab, FACS + sequencing
# Details: with MET
# Method in brief: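 A heavy-chain CDR mutant scFab library on yeast was enriched magnetically with HGFR-Fc-coated Protein A beads for two rounds and then by FACS after labelling with 1 nM HGFR-Fc and anti-Myc in PBSB with 1% milk for 3 h at room temperature, gating the top 50% antigen-positive cells. Antigen binding was judged positive if a sequence turned up in both antigen-positive deep-sequencing samples and negative if it turned up only in the input.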
row,Variant,antigen binding call
1,DAEATDGA,no binding
2,DATGGDGY,no binding
3,DTGGSASA,no binding
4,YRKRGAGD,binds
5,YRKRGAAD,binds
6,YAKRDAGD,no binding
7,YRKRGAVD,binds
8,YRKGGAVD,binds
9,AKATADVD,no binding
10,DTGGGDAV,no binding
11,YRGAGAAD,binds
12,YRGAGSAD,binds
13,YAGAGSAD,no binding
14,YKGAGSAD,no binding
15,YKGKSAWV,binds
16,YAGKGAWV,no binding
17,YKGKGAWV,binds
18,VKGKGDWV,no binding
19,YKTKSDWV,no binding
20,DEGGTDSA,no binding

row,Variant,antigen binding call
1,SKGKGSAA,binds
2,SEEEGSAA,no binding
3,SKRRSVGA,no binding
4,SKGKGVGA,binds
5,YKGKGSAA,binds
6,SKGKGSSA,no binding
7,YKGKGFAA,no binding
8,SKAKGSAA,binds
9,AARADSGD,no binding
10,DEGRSVAA,no binding
11,DAARAVSS,no binding
12,VAKADALD,no binding
13,FKGEGDSA,no binding
14,VKGKGSAA,binds
15,YRGKGSAA,binds
16,VRERGSSF,binds
17,VTAESSSF,no binding
18,YRERGSSF,binds
19,VRERGDWF,no binding
20,YAEGASSF,no binding

row,Variant,antigen binding call
1,VRARGSSF,binds
2,VRAGGDSF,no binding
3,AETAGAAA,no binding
4,DAATAYGS,no binding
5,FATRASGD,no binding
6,FRGTGSGD,no binding
7,FRGKGSGD,binds
8,FRTKGSGD,binds
9,FATKGFGD,no binding
10,VEEEGDGV,no binding
11,YAGTGFWV,no binding
12,DEGGTDAV,no binding
13,FREGSASV,no binding
14,YKGRASAV,no binding
15,YKGKGSAV,binds
16,FKGKGAAF,no binding
17,FREEGFSV,no binding
18,FRGKGASV,binds
19,FRGKGAAV,binds
20,FKGKGAVV,binds
